# Laboratory results published in PubChem BioAssay AID1063 (University of Pittsburgh Molecular Library Screening Center, 2008).
# About 18,000 (9%) of roughly 200,000 compounds were called active. Shown is part of a subset that was picked to be rich in actives. Unmarked numbers belong to inactive results. Cut-off read from the data, not from the text of the source: active = inhibition above about 50%; inactive = the rest.
# Assay: antileishmanial activity against promastigotes – primary screen (AID 1063);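 note: promastigotes grown with compound for 44 hours at 28 °C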
# Conditions: Leishmania major promastigotes, resazurin fluorescence viability; at 10 µM; active compounds read high
row,Compound,inhibition
1,CS(=O)(=O)c1sc2nc(-c3ccccc3)cc(-c3ccccc3)c2c1N,3.87%
2,Cc1ccc2[nH]c(=O)c(CN(CCCN(C)C)C(=O)Nc3cccc(Cl)c3)cc2c1,93.2% (active)
3,CCn1c(-c2ccncc2)n[nH]c1=S,-0.2%
4,COC(=O)c1cc2c(ccn2C)n1C,-2.26%
5,O=C(CC1CCCCC1)NCc1ccc(F)cc1,-12.7%
6,O=C(/C=C/c1cccc([N+](=O)[O-])c1)NCCSCc1ccco1,59.6% (active)
7,COc1cc(OC)c(C(=O)Nc2ccc(N(C)C)cc2)cc1OC,3.39%
8,COc1ccc(/C=C/C(=O)c2ccc(NS(=O)(=O)c3ccc(C)cc3)cc2)cc1O,99.6% (active)
9,CC(C)N(C(=O)Cn1cc(SCC(=O)N2CCCC2)c2ccccc21)C(C)C,-0.03%
10,O=C(CSc1nnc2scc(-c3ccc(F)cc3)n12)NCc1ccco1,-2.03%
11,Cc1ccc(-n2c(SCC(=O)N3c4ccccc4Sc4ccccc43)nnc2-c2ccncc2)cc1,62.6% (active)
12,N=c1n(CCc2ccccc2)c2ccccc2n1Cc1ccccc1F,97.3% (active)
13,O=C(Nc1nnc(Cc2ccccc2)s1)c1cnccn1,1.06%
14,CC(=O)Nc1ccc(NC(=O)COc2ccc(S(=O)(=O)NC(C)c3ccccc3)cc2)cc1 (configuration not stated),-0.2%
15,CS(=O)(=O)n1nc(-c2ccco2)nc1N,-6.28%
16,COc1ccc(F)cc1C(=O)C1CCCN(C(=O)CCc2ccccn2)C1 (configuration not stated),-6.74%
17,CCC(=O)NCCc1nc2ccccc2n1CC,-0.68%
18,NC(=O)C1=C[C@H](c2csc3ccccc23)C[C@H](OCc2ccc(CO)cc2)O1,14.5%
19,COC(=O)c1cc(C(=O)N(Cc2ccccc2)c2ccccn2)cc([N+](=O)[O-])c1,8.15%
20,Nc1ccc(C(=O)NCc2ccccc2)cc1,-6.94%
21,C=CS(=O)c1sc(Cl)c(N2CCOCC2)c1[N+](=O)[O-] (configuration not stated),20.9%
22,COc1cc(C)c(S(=O)(=O)N2CCOCC2)c(C)c1C,-1.23%
23,Cc1ccc(C)c(-n2cc(CN3CCN(C(=O)c4ncn[nH]4)CC3)c(-c3ccccc3)n2)c1,-2.57%
24,COc1ccc(CC(=O)NCc2nnc(SCC(=O)Nc3ncc(C)s3)n2C)cc1,-4.95%
25,CSc1ccccc1NC(=O)CN(C)CC(=O)Nc1cccc(Br)c1,18.6%

row,Compound,inhibition
1,COc1ccc(CN(C)Cc2nc3cc(OC)c(OC)cc3c(=O)[nH]2)c(OC)c1,1.39%
2,O=C(N/N=C/c1ccc(Cl)cc1)c1nc2ccc([N+](=O)[O-])cc2c(=O)[nH]1,13.4%
3,COc1ccc(-c2nc(N)sc2C2(O)C(=O)Nc3c(Br)cc(F)cc32)cc1OC (configuration not stated),-2.63%
4,CCn1c(=S)[nH]c2sc3c(c2c1=O)CCCCC3,-4.76%
5,COc1cc(C(=O)OCc2ccc([N+](=O)[O-])cc2)cc(OC)c1OC,-8.98%
6,COc1cccc(C(=O)N2CCCC(CCC(=O)NCc3ccc(F)c(F)c3)C2)c1 (configuration not stated),6.37%
7,Cc1ccc2[nH]c3c(c2c1)CN(C(=O)CN1CCN(c2ccccc2)CC1)CC3,69.5% (active)
8,Cc1ccc2nc(-c3cccnc3)c(NC3CCCC3)n2c1,63.7% (active)
9,Cc1nc2nc(CSc3nc4ccccc4s3)cc(=O)n2[nH]1,1.29%
10,CCc1c(C)nc2c(OC)cccc2c1Cl,-3.45%
11,Cc1ccc(S(=O)(=O)N(C)c2ccc(OCC(=O)NC3=NCCS3)cc2)cc1,1.37%
12,CCOc1ccc(/C=C(/NC(=O)c2ccccc2)C(=O)NCCC(=O)O)cc1,-5.96%
13,OCCC1CN(Cc2ccc3nsnc3c2)CCN1C1CCCC1 (configuration not stated),20.1%
14,O=C(CO/N=C/c1ccc(OC(F)F)cc1)NCc1ccc(F)cc1,6.32%
15,CC1(C)CCCC2=C1CC1C(=O)N(c3ccccc3)C(=O)C1C2 (configuration not stated),4.86%
16,Cn1cc(-c2ccccc2)cc(C#N)c1=O,-20%
17,CCOC(=O)Nc1sc(C(=O)N(C)C)c(C)c1C(=O)OCC,7.28%
18,CN(Cc1ccccc1)Cc1ccccc1F,-3.21%
19,COC(=O)c1ccc(NC(=O)c2cc(Cl)ccc2OC)cc1,-3.49%
20,O=C1Nc2ccc([N+](=O)[O-])cc2C1=Nc1cccc(CO)c1,51% (active)
21,COc1ccc(CN(C)C(=S)Nc2ccc(Cl)cc2Cl)cc1,4.79%
22,Cc1cc(NC(=O)CSc2nc3c(cc2C#N)CCCCC3)no1,2.09%
23,CC(C)Cn1c(N)c(C(=O)COC(=O)CN2C(=O)C3CC=CCC3C2=O)c(=O)n(C)c1=O (configuration not stated),0.69%
24,Cc1ccc(NC(=O)O/N=C/c2cccc([N+](=O)[O-])c2)cc1,-3.19%
25,N#Cc1cccc(Nc2c3c(nc4ccccc24)CCCC3)c1,86.9% (active)

row,Compound,inhibition
1,CCCC(O)(c1ccc(OC)cc1)C(CN(C)C)c1ccccc1 (configuration not stated),-1.91%
2,O=C1N(c2ccc(Cl)cc2)C(c2ccc(Cl)cc2)N2CCCN12 (configuration not stated),-2.86%
3,c1ccc2cc(OCCN3CCCC3)ccc2c1,84.2% (active)
4,Cc1cccc(N2CCN(C(=O)c3cnn4c(C(F)F)cc(-c5ccccc5)nc34)CC2)c1C,90.6% (active)
5,CCNC(=O)N1c2ccccc2Sc2ccccc21,4.94%
6,O=S(=O)(c1ccc(Br)cc1)n1ccc2ccccc21,90.7% (active)
7,Cc1ccc(C)c(NC(=O)CSc2nnc(Cc3cccn3C)n2-c2ccc(F)cc2)c1,-0.8%
8,O=C(NCCCN1CCOCC1)c1ccccc1NS(=O)(=O)c1ccc(Br)cc1,-7.24%
9,Cc1ccc(F)cc1NC(=O)Cc1nn(C)c(=O)c2ccccc12,-5.08%
10,CCCN(CCC)CCNC(=O)c1cc2c(C)nc3ccccc3c2o1,56.9% (active)
11,COc1cc(C=O)c(Br)cc1OCC(=O)NCc1ccccc1,4.2%
12,Cc1ccc(/C=N/NC(=O)C(NC(=O)c2ccccc2)c2n[nH]c(=O)c3ccccc23)cc1 (configuration not stated),-1.59%
13,COc1ccc(C(C)=O)cc1CSc1nc2nc(C)cc(C)n2n1,-4.13%
14,N#C/C(=C\c1ccc(N2CCOCC2)o1)C(=O)N1CCOCC1,39.9%
15,COc1ccc(C(=O)NNc2cc(C)nc(NNC(=O)c3ccc(OC)cc3)n2)cc1,-8.08%
16,CN(C)C(=O)c1cccn(Cc2cccc(C(F)(F)F)c2)c1=O,-8.4%
17,O=C(O)/C=C/C(=O)NNc1ccc([N+](=O)[O-])cc1,-9.99%
18,NC1=NC2(CCCCC2)N(c2ccc(F)cc2F)C(N)=N1,-5.15%
19,O=C1CCC(=O)N1c1ccc(NCCc2ccccc2F)c([N+](=O)[O-])c1,-3.12%
20,COc1cc(/C=C2/C(=O)ON=C2C)ccc1OCc1ccccc1F,33.4%
21,CC1CN(CCOc2ccccc2[N+](=O)[O-])CC(C)O1 (configuration not stated),8.57%
22,Cc1cccc(C(=O)Nc2nnc(Cc3c[nH]c4ccccc34)s2)c1,19.2%
23,c1ccc2c(c1)OCCOCCOCCO2,-1.98%
24,COc1ccc(Oc2c(Cl)cnn(-c3ccccc3)c2=O)cc1,59.1% (active)
25,O=S(=O)(NCc1ccccc1)c1ccc(S(=O)(=O)N2CCCC2)cc1,-7.35%

row,Compound,inhibition
1,Cc1cccc(C)c1NC(=O)C1(C)c2cccc[n+]2CC(=O)N1Cc1cccs1 (configuration not stated),13.1%
2,COc1ccc(C)cc1NC(=O)C(Sc1ccccc1)c1ccccc1 (configuration not stated),3.92%
3,CCN1CCc2nc(NC(=O)c3cc(F)c(F)cc3Cl)sc2C1,-0.49%
4,CC(=O)c1c(C)[nH]c(C(=O)Nc2cc(S(=O)(=O)N(C)C)ccc2C)c1C,-6.9%
5,O=C1CCCC2=C1C(c1cccs1)CC(=O)N2c1ccc(F)cc1 (configuration not stated),4.07%
6,COc1ccc(/C=N/NC(=O)CNC(=O)c2ccc(S(=O)(=O)N3CCCC3)cc2)c(OC)c1,28.7%
7,c1ccc(-c2ccccc2OCCN2CCCCC2)cc1,8.2%
8,CCOc1ccc(OCC)c(NC(=O)C2CCN(S(=O)(=O)c3c(C)noc3C)CC2)c1,26.8%
9,COc1ccc(CS(=O)/C(Cl)=C(/Cl)C(=O)Nc2ccc(OC)nc2)cc1 (configuration not stated),101% (active)
10,CN(Cc1ccc2nsnc2c1)Cc1nc(Cc2cccc(F)c2)no1,-4.63%
11,CCOC(=O)C1CCN(C(=O)/C=C/c2cc(OC)c(OC)c(OC)c2)CC1,55% (active)
12,Cn1c(C(=O)NCCCN2CCCCC2)cc2sccc21,74.1% (active)
13,CCOC(=O)C1CCN(CCC(=O)Nc2cccc(C)c2)CC1,92.7% (active)
14,COc1ccc(C2=NO[C@@H]3C(=O)N(Cc4ccccc4)C(=O)[C@H]23)cc1OC,-2.75%
15,O=C1c2ccccc2NC(c2ccccn2)N1NS(=O)(=O)c1ccccc1 (configuration not stated),2.46%
16,O=C(/C=C/c1ccc(N2CCOCC2)cc1)c1ccccc1,13.2%
17,Cc1cccc(Nc2nc3c(S(=O)(=O)c4ccccc4)nnn3c3ccccc23)c1C,57.1% (active)
18,Cc1ccc(-c2nn(-c3ccccc3)cc2/C=C/C(=O)Nc2cccc(S(N)(=O)=O)c2)cc1,-2.89%
19,COc1ccc(OCc2cn3c(C)cc(C)nc3n2)cc1,-3.26%
20,COc1cc(CNC2CCCC2)c(Br)cc1OCc1ccccc1,35.4%
21,Cn1c(=O)n(C)c2cc(S(=O)(=O)N3CCCc4ccccc43)ccc21,47.6%
22,Cc1ccccc1NC(=O)NC1(C(=O)N2CCCC2)CCCCC1,-6.94%
